# Source: PubChem (National Center for Advancing Translational Sciences (NCATS))
# Sampled rows, rich in hits. Any-hit rate of the full collection: about 11%.
# VDR inhibitor: inhibitors of human vitamin D receptor; AID 504847; VDR-SRC2-3 peptide fluorescence polarization, 2 h; actives 0.93% (n = 400,000); P11473; Potency, µM, inactives show max response, negative = inhibition, actives largely listed as inhibitors; note: % is set by controls: 0 for no effect and ±100 for the full control effect
#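 Signal is fluorescence polarization, reporting how far test compounds block the interaction of VDR with the SRC2-3 coregulator peptide after a 2 h room-temperature incubation.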
# G9a inh: blocks human histone lysine methyltransferase G9a; Potency, µM (top dose mostly 102 µM), inactives show at the top dose activity, negative = inhibition, actives largely listed as inhibitors; G9a H3K9 monomethylation, AlphaScreen, 2 h; actives 8.8% (n = 350,000); note: % is set by controls: 0 for no effect and ±100 for the full control effect; nearly all actives have a fitted effect of over 75% in size
#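 Using a bead-based AlphaScreen, monomethylated H3K9 product from 2 h room-temperature reactions (G9a 20 nM, peptide 500 nM, SAM 20 uM) was detected with 0.5 ug/mL rabbit anti-H3K9me1 antibody.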
# JMJD2A Tudor inh: inhibitors of human JMJD2A Tudor domain | Potency, µM (doses to about 114 µM), for inactives: top-dose activity change, negative = inhibition, hits mostly inhibitors | O75164 | AlphaScreen JMJD2A-Tudor / H3K4me3 peptide binding | actives 4.4% (n = 390,000); note: % is set by controls: 0 for no effect and ±100 for the full control effect; nearly all actives have a fitted effect of over 50% in size
# BAZ2B block: inhibitors of human BAZ2B bromodomain; Q9UIF8; AlphaScreen BAZ2B-H3K14Ac peptide displacement; AID 504333; actives 4.4% (n = 360,000); Potency, µM (top dose mostly 114 µM), for the others: at the highest dose activity change, negative = inhibition, most hits filed as inhibitors; note: % is set by controls: 0 for no effect and ±100 for the full control effect; nearly all actives have a fitted effect of over 60% in size
# Target sequence (Q9UIF8 whole entry, looked up): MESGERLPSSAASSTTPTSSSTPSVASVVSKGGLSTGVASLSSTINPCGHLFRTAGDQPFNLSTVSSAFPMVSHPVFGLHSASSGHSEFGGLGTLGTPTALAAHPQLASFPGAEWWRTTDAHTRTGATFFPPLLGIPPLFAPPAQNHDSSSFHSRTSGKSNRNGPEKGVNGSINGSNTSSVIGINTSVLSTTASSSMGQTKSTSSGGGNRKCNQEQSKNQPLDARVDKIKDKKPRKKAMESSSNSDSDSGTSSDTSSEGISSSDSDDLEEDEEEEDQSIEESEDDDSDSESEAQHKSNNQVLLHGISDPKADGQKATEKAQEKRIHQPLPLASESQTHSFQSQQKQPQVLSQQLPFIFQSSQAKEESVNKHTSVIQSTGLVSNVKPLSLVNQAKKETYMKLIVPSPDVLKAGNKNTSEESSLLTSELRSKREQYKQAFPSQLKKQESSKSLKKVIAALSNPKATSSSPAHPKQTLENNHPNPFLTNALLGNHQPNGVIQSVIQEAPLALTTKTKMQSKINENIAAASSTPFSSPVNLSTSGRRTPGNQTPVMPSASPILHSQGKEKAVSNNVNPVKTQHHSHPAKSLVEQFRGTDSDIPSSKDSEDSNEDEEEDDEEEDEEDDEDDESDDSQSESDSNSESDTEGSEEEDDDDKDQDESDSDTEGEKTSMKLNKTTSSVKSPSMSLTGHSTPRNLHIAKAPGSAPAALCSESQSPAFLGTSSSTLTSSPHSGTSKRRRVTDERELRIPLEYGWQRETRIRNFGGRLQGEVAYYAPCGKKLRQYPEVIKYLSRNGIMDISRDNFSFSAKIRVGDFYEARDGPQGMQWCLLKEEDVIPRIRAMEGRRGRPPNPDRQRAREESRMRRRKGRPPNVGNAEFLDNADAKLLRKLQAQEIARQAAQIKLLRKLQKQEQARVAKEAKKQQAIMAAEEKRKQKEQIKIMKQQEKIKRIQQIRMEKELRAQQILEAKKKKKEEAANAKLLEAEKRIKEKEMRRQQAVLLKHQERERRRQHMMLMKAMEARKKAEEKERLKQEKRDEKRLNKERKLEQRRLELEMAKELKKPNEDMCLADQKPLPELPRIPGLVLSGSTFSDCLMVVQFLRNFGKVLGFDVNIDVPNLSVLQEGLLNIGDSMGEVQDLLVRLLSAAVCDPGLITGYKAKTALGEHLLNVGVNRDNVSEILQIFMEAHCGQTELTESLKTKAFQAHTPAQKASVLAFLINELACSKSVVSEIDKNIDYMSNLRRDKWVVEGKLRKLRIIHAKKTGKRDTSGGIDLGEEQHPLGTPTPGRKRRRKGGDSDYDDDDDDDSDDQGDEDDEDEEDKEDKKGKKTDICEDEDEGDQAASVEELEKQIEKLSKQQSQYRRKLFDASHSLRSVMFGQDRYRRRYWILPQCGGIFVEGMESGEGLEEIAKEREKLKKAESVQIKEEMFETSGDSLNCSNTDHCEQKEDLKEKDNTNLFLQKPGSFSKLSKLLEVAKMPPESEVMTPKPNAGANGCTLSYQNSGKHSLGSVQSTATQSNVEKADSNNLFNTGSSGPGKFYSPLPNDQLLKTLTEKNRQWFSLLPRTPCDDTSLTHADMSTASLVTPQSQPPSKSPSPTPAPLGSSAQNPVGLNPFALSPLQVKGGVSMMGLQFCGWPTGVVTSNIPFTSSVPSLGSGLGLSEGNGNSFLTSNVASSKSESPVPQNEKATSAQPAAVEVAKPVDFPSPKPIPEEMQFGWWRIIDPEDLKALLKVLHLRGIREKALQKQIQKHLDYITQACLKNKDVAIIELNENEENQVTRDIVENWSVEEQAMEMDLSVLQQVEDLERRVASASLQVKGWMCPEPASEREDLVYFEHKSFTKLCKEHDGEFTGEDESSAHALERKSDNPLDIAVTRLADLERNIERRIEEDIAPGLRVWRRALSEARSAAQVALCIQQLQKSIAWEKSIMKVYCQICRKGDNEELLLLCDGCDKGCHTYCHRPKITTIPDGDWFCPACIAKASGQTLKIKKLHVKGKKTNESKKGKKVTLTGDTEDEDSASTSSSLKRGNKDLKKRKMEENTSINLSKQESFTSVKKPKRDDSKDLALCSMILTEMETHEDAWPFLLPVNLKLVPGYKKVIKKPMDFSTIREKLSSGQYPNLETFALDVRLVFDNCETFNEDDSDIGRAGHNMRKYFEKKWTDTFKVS
#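 AlphaScreen luminescence quantifies BAZ2B engagement of H3K14Ac peptide; the protein and biotinylated peptide are both at 50 nM final, buffer PBS pH 7.4 with 0.01% Tween-20, all steps at room temperature.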
# HP1b chromo inh: HP1-beta chromodomain-methylated histone interaction inhibition; P83916; Potency, µM (titrated, usually from 114 µM), inactives show at the highest dose activity change, negative = inhibition, actives largely listed as inhibitors; AlphaScreen HP1-beta / biotin-H3K9me3 peptide binding; actives 0.56% (n = 390,000); note: nearly all actives have a fitted effect of over 70% in size
#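 HP1-beta protein (50 nM final) preincubated 30 min at room temperature with biotinylated H3(1-18)K9me3 peptide (50 nM) in PBS pH 7.4, 0.01% Tween-20, then compound added for 30 min. AlphaScreen streptavidin donor/nickel chelate acceptor beads (10 ug/mL final), 30 min dark, luminescence read.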
# PLK1 PBD block: blocks phosphopeptide binding to human PLK1 polo-box domain; P53350; Plk1 PBD binding of FITC phosphopeptide, fluorescence polarization; Potency, µM, without a hit: max response, negative = inhibition, actives largely listed as inhibitors; actives 2.8% (n = 360,000); note: series mostly up to about 57 µM; % is set by controls: 0 for no effect and ±100 for the full control effect; nearly all actives have a fitted effect of over 65% in size
# Numbers without * were called inactive; u = inconclusive; x = no result given; [ ] = remark or other dose. Calls come from the whole dose curve; as a rule, active = well fitted curve in the direction sought with a large enough effect; inconclusive = small, poorly fitted or top-dose-only effect, or another doubt; inactive = no such curve, though single readings can be large; an effect the other way counts as inactive or inconclusive. Potency is the fitted concentration of half-maximal effect.
SMILES,VDR inhibitor,G9a inh,JMJD2A Tudor inh,BAZ2B block,HP1b chromo inh,PLK1 PBD block
Cc1ccc(N2CCN(S(=O)(=O)c3ccc4c(c3)CC(=O)N4)CC2)cc1,x,x,-27.7%[229 µM],x,x,x
CN1CCC(N(C)C(=S)NC(=O)C23CC4CC(CC(C4)C2)C3)CC1,3.2%,39.8µM*,-4.4%,10.1%,-10.7%,-26.4%
CC(=O)N1CCN(c2ccc([N+](=O)[O-])cc2)CC1,-2.0%,6.8%,-10.4%,-3.4%,-17.7%,2.2%
CC(=O)OCCCn1c(C)[n+](C)c2cc(Cl)c(Cl)cc21,-4.3%,31.6µM*,31.6µM*,-30.3%,-28.4%,-12.4%
COC(=O)c1[nH]c2ccccc2c1NS(=O)(=O)c1ccc(F)c(C)c1,3.4%,u,-12.6%,-3.0%,14.8%,-0.1%
CCOc1ccccc1NC(=O)CN1CCN(Cc2ccccc2)CC1,-21.4%,16.4%,-12.1%,1.1%,30.2%,-8.8%
O=C(c1cccc([N+](=O)[O-])c1)N1CCN(C/C=C/c2ccccc2)CC1,-1.9%,-21.6%,-27.0%,-25.2%,-1.4%,-4.1%
Cc1c(Cc2ccccc2)sc(N)c1C(N)=O,x,2µM*,x,-29.3%,x,x
O=C(Nc1cc([N+](=O)[O-])ccc1N1CCOCC1)c1cccs1,-4.7%,10.3%,-23.7%,-2.3%,30.2%,-7.6%
Cc1ccc(S(=O)(=O)N2CCOCC2)cc1NC(=O)COC(=O)COc1cccc2c1OC(C)(C)C2,8.3%,-36.6%,-16.7%,8.5%,-7.2%,4.5%
Cc1cc(C)nc(SCC(=O)Nc2cc(C)on2)n1,4.6%,6.9%[59 µM],-14.3%,33.9%,14.2%,-3.2%
CCc1cccc2c(C(=O)COC(=O)c3ccc([N+](=O)[O-])s3)c[nH]c12,0.6%,u,u,u,2.2%,-7.3%
CCc1ccc2nc(N(CCCN(C)C)C(=O)c3ccc(S(=O)(=O)N(C)C4CCCCC4)cc3)sc2c1,-0.7%,u,u,u,14.3%,-4.2%
O=C(NNC(=S)Nc1cccc(Cl)c1)c1ccccc1,-0.1%,35.5µM*,-21.2%,-9.1%,19.2%,-25.6%
Cc1cc(C)n(NC(=S)NC2CCCC2)c(=O)c1C#N,27.1%,-2.4%,11.2µM*,-14.2%,33.3%,-11.0%
O=C1/C(=C/c2cccnc2)SC(=S)N1CCc1ccccc1,u,x,-27.5%,10µM*,12.0%,1.4%
CCOC(=O)C1CCN(C(=O)CS(=O)Cc2nc(-c3ccc(C)cc3)oc2C)CC1 (stereo unspecified),u,28.2µM*,-13.9%,3.0%,18.0%,u
O=C(/C=C/c1ccco1)OCc1nnc(-c2ccccc2)o1,-3.6%,50.1µM*,-26.2%,50.1µM*,5.7%,-6.5%
Fc1ccccc1C1=NC(c2ccc(C(F)(F)F)cc2)=Nc2ccccc2N1,-3.6%,-2.0%[59 µM],-24.8%,-13.2%,37.0%,x
Cc1ccc2nc(N(CCN3CCOCC3)C(=O)CCS(=O)(=O)c3ccccc3)sc2c1,0.6%,8.8%[0.501 µM],-29.5%,3.7%,26.3%,-5.7%
CCOC(=O)c1[nH]c2cc(OC)c(OC)cc2c1NC(=O)CN1CCN(c2ccc(OC)cc2)C(C)C1 (stereo unspecified),x,22.4µM*,x,44.7µM*,x,x
CCOC(=O)C1CCCN(C2CC(=O)N(c3ccc(N4C(=O)CC(N5CCCC(C(=O)OCC)C5)C4=O)cc3)C2=O)C1 (stereo unspecified),-4.7%,31.6µM*,-2.9%,50.1µM*,41.7%,-7.4%
Cc1cccc(C)c1Nc1ncnc2ccccc12,-15.2%,11.9%,8.4%,1.0%,56.1%,-8.6%
N#Cc1c(/N=C/N2CCOCC2)sc2c1CCCCC2,-8.2%,u,u,-31.3%,u,21.2µM*
C=C(C)C(=O)Nc1cccc(C2=NOC3(C2)C[C@@H](C(N)=O)N(C(=O)/C=C/C=C/C)C3)c1 (stereo partly specified),-24.5%,u,3.16µM*,2µM*,u,u
SMILES,VDR inhibitor,G9a inh,JMJD2A Tudor inh,BAZ2B block,HP1b chromo inh,PLK1 PBD block
CCOC(=O)c1c(-c2ccc(C)cc2)csc1NC(=S)NC(=O)c1ccccc1,9.4%,-11.5%[59 µM],u,-29.3%,2.9%,-5.2%
CN(C)c1ccc(CNCc2cccnc2)cc1,-21.4%,x,-23.8%,x,0.5%,-0.2%
Cc1[nH][nH]c(=O)c1C(c1ccc(-c2ccc(F)cc2)o1)c1c(C)[nH][nH]c1=O,31.6µM*,25.1µM*,u,u,2.1%,23.8µM*
Clc1cc2c(c(CSc3nc4ccccc4n4cccc34)c1)OCOC2,6.9%,44.7µM*,0.0%,-8.5%,53.5%,-7.9%
COc1cc(C2NCC(c3ccc(Cl)cc3Cl)c3c2[nH]c2ccccc32)cc(OC)c1OC (stereo unspecified),-12.5%,-17.7%[59 µM],44.7µM*,35.5µM*,u,u
NC(=O)CC(NC(=O)c1cccc(Br)c1)c1ccc(N2CCN(c3ccccn3)CC2)c([N+](=O)[O-])c1 (stereo unspecified),-6.4%,50.1µM*,u,u,-6.4%,1.3%
CCc1ccc2nc(N(Cc3cccnc3)C(=O)c3cccs3)sc2c1,19.7%,6.8%[59 µM],-8.4%,-4.9%,26.3%,x
N#Cc1c(N2CCOCC2)nc(-c2ccco2)c2c1CCCC2,u,22.4µM*,18.9%,20.5%,59.2%,-24.8%
COC(=O)CN1C(=O)Nc2ccc(Cl)cc2C1c1ccccc1 (stereo unspecified),-16.1%,7.0%,-11.6%,-18.5%,18.7%,-12.8%
CCN(CC)S(=O)(=O)c1ccc(NCCCn2ccnc2)c([N+](=O)[O-])c1,-10.6%,6.0%,-23.8%,u,6.8%,-1.5%
COc1ccc(/C=C/C(=O)c2ccncc2)c2ccccc12,25.1µM*,u,56.2µM*,-38.3%,38.5%,5.5%
O=C(Nc1cccn(Cc2c(Cl)cccc2Cl)c1=O)C1CC1,-1.3%,-7.5%,-27.4%,u,-23.3%,26.7µM*
O=C(O)C1CCC(C(=O)O)O1 (stereo unspecified),-12.3%,x,44.7µM*,x,-10.6%[57 µM],-2.7%
CCc1ccccc1NC(=O)NC(C)c1ccc2c(c1)OCO2 (stereo unspecified),-6.7%,15.4%,-9.2%,2.8%,41.5%,0.6%
COc1cccc(NC(=O)[C@H](CC(C)C)NC(=O)[C@@H]2Cc3ccccc3CN2)c1,4.7%,16.6%[0.0925 µM],79.4µM*,u,4.2%,-15.8%
CC1(C)C(=S)N(Cc2ccccc2)c2ccccc21,-14.9%,126.6%,97.6%,57.1%,89.3%,-3.6%
Cn1nc(Cc2n[nH]c(=S)n2C)c2ccccc2c1=O,14.9%,x,3.98µM*,0.5%,31.5%,-0.8%
CC1CCCC(=C\c2ccccc2)/C1=N/O (stereo unspecified),u,9.9%[59 µM],u,3.0%,u,26.7µM*
N#C/C(=C\c1cccnc1)C(=O)Nc1cccc2ccccc12,u,50.1µM*,-26.2%,3.4%,2.6%,u
Cc1cc(C)n(-c2cc(N3CCN(C(=O)c4ccccc4C)CC3)ccc2[N+](=O)[O-])n1,-3.8%,x,-18.8%,x,39.7%,-17.9%
O=C(COc1ccc(Cl)cc1Cl)NNC(=S)Nc1ccc(F)cc1,-9.1%,11.2µM*,-24.5%,-2.6%,-12.1%,-24.8%
Cc1ccc(COc2ccsc2-c2n[nH]c(=S)n2C)cc1,-12.5%,x,4.2%,u,35.9%,1.6%
